Screens (PubChem)
Pf growth 96h: Primary qHTS for delayed death inhibitors of the malarial parasite plastid, 96 hour incubation; P. falciparum luciferase reporter growth, 96 h; Potency, µM (titrated, usually from 28.7 µM), inactives show top-dose activity change, negative = inhibition, usual class: inhibitors; actives 6.9% (n = 320,000); note: potency is the fitted concentration of half-maximal effect; % is set by controls: 0 for no effect and ±100 for the full control effect
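Erythrocytes infected with luciferase-expressing P. falciparum were dispensed at 2% hematocrit and 0.05% parasitemia (final), then incubated with compounds 96 hours at 37 C in 5% CO2. Luminescence after detection reagent addition reported growth.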
HCV inhibitor: qHTS Assay for Inhibitors of Hepatitis C Virus (HCV). Huh7.5.1 HCVcc-Cre infection, luciferase reporter, 44 h. Potency, µM (top dose mostly 41.8 µM), without a hit: top-dose activity change, negative = inhibition, most hits filed as inhibitors. actives 3.4% (n = 340,000). AID 651820, 2012; note: potency is the fitted concentration of half-maximal effect; % is set by controls: 0 for no effect and ±100 for the full control effect
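A cell-based infection assay in which seeded cells (1,000 per well) receive test compound after 4 h, are inoculated with HCVcc-Cre at approximately 0.5 moi, and are incubated 44 h before luminescence detection.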
Pf growth 48h: Primary qHTS for delayed death inhibitors of the malarial parasite plastid, 48 hour incubation | AID 504832, 2011 | Potency, µM (doses to about 28.7 µM), for inactives: at the highest dose activity change, negative = inhibition, actives largely listed as inhibitors | P. falciparum luciferase growth in erythrocytes, 48 h | actives 5.9% (n = 310,000); note: potency is the fitted concentration of half-maximal effect; % is set by controls: 0 for no effect and ±100 for the full control effect
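Erythrocytes infected with P. falciparum carrying an integrated firefly luciferase reporter (2% hematocrit, 0.1% parasitemia final) were exposed to compounds in RPMI 1640 with 0.5% Albumax at 37 C, 5% CO2. Growth inhibition was scored as reduced luminescence.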
Sm TGR block: qHTS Assay for the Inhibitors of Schistosoma Mansoni Peroxiredoxins; Schistosoma mansoni thioredoxin glutathione reductase (TGR), Q962Y6; actives 3% (n = 360,000); purified TGR, DTNB reduction, TNB absorbance 405 nm; Potency, µM (titrated, usually from 114 µM), for inactives: at the top dose activity change, negative = inhibition, usual class: inhibitors; note: potency is the fitted concentration of half-maximal effect; % is set by controls: 0 for no effect and ±100 for the full control effect; nearly all actives have a fitted effect of over 60% in size
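Kinetic colorimetric format: TGR-catalysed, NADPH-driven DTNB reduction monitored via TNB absorbance. Enzyme dispensed at 20 nM; compound exposure 15 min at room temperature before reaction start.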
HCMV inh: qHTS Assay for inhibitors of the human cytomegalovirus (HCMV). HFF cells, HCMV-luciferase reporter, 72 h; active compounds read low. activity change, negative = inhibition, % at 57.5 µM. actives 4.5% (n = 410,000); in the data active = activity change below about -60%; inconclusive = no clear call, values can overlap the other calls; inactive = above about -39%; note: % is set by controls: 0 for no effect and ±100 for the full control effect
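Compounds were evaluated in HFFs infected with an HCMV luciferase reporter virus (MOI 1 PFU/cell). Luciferase in lysates collected 72 h post infection served as the replication measure.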
SARS PLP yeast: qHTS of Yeast-based Assay for SARS-CoV PLP. S. cerevisiae expressing SARS-CoV PLpro, growth rescue. Potency, µM (highest dose often 32.9 µM), without a hit: at the highest dose activity, positive = growth rescue, actives largely listed as activators. actives 0.19% (n = 330,000); calls by dose curve; note: potency is the fitted concentration of half-maximal effect; 0% is about no effect; nearly all actives have a fitted effect of over 55% in size
An asterisk follows results filed as active; [ ] = another dose, or the depositor's remark. This is a sample that favours compounds with a hit; in the whole collection about 15% have one here. Unless noted, calls come from the whole dose curve; as a rule, active = well fitted curve in the direction sought with a large enough effect; inconclusive = small, poorly fitted or top-dose-only effect, or another doubt; inactive = no such curve, though single readings can be large; an effect the other way counts as inactive or inconclusive.

`CC1=C(CC(=O)c2ccc(Cl)cc2)C(=O)c2ccccc2C1=O` gave Pf growth 96h inconclusive, HCV inhibitor 4.47µM*, Pf growth 48h 0.165µM*, Sm TGR block inconclusive, HCMV inh -22.0 and SARS PLP yeast -14.1%.
CCN(CC)CCN(C(=O)c1ccc2c(c1)CCCC2)c1nc2c(C)cccc2s1 was read as Pf growth 96h inconclusive, HCV inhibitor inconclusive, Pf growth 48h 9.28µM*, Sm TGR block -0.8%, HCMV inh -29.0 and SARS PLP yeast -2.6%.
`Cc1cccc(CN2C(=O)c3ccccc3S(=O)(=O)c3ccc(C(=O)NCCCN4CCCC4)cc32)c1` gave Pf growth 96h inconclusive, HCV inhibitor 5.8%, Pf growth 48h 10.4µM*, Sm TGR block -3.3%, HCMV inh 0.0 and SARS PLP yeast -4.0%.
O=C(N[C@@H]1CC[C@H](CCn2cc(-c3ccccn3)nn2)O[C@@H]1CO)c1ccncc1 was read as HCMV inh -11.8.
Screening CCOc1ccccc1NC(=O)c1c(NCc2ccc(C)o2)sc2c1CCCCC2 returned Sm TGR block 8.91µM* and HCMV inh 8.2.
For Cc1cc(C)cc(N2C(=O)CC(Cn3nc(C)cc3C)C2=O)c1 (stereo unspecified) the results were Pf growth 96h 6.4%, HCV inhibitor -14.7%, Pf growth 48h -3.9%, Sm TGR block 0.3%, HCMV inh 2.4 and SARS PLP yeast 0.1%.
COc1ccc(CNC(=O)c2cnc3sc(N4CCCCCC4)nn3c2=O)cc1 was read as Sm TGR block -1.2% and HCMV inh -38.0.
`CCOc1ccc(N2CC(NC(=O)c3ccc4c(c3)OCO4)CC2=O)cc1` (stereo unspecified) gave Sm TGR block 1.2% and HCMV inh 21.9.
`Cc1cccc(C)c1-n1nnnc1C(c1ccnc2ccccc12)N1CCCN(C(=O)OC(C)(C)C)CC1` (stereo unspecified) gave HCMV inh -20.6.
`O=C(Cn1cccc1C(=O)c1ccccc1)NCc1cccc(Cl)c1` gave Pf growth 96h 13.1µM*, HCV inhibitor 10.8%, Pf growth 48h 44.4%, Sm TGR block 11.6%, HCMV inh 10.6 and SARS PLP yeast 0.3%.
COc1ccc(CCNC(=O)c2cc3c(=O)n4ccccc4nc3n(Cc3ccco3)c2=N)cc1OC was read as Pf growth 96h -102.1%, HCV inhibitor 2.24µM*, Pf growth 48h -5.7%, Sm TGR block -22.0%, HCMV inh inconclusive and SARS PLP yeast -3.8%.
Screening O=C(O)CCC(=O)N1N=C(c2ccc(Br)cc2)CC1c1cccc(Br)c1 (stereo unspecified) returned Pf growth 96h 353.8%, HCV inhibitor 6.7%, Pf growth 48h 6.57µM*, Sm TGR block 2.0%, HCMV inh -15.4 and SARS PLP yeast 1.9%.
`CCn1c(-c2ccc(C)cc2)nn(CC(=O)NCCc2ccccc2)c1=S` gave Pf growth 96h inconclusive, HCV inhibitor inconclusive, Pf growth 48h -13.7%, Sm TGR block -0.3%, HCMV inh -103.5* and SARS PLP yeast -8.3%.
CN(Cc1ccccc1)C1(CNC(=O)CCC(F)(F)F)Cc2ccccc2C1 was read as Pf growth 96h 14.7µM*, HCV inhibitor 9.0%, Pf growth 48h 27.9%, Sm TGR block -23.2%, HCMV inh -20.8 and SARS PLP yeast 8.1%.
For CC(=O)N1CCN(Cc2cc(=O)oc3cc(C)c(C)cc23)CC1 the results were HCMV inh 1.1.
Screening CCOc1ccc(-c2cc3c(=O)n(Cc4nc(-c5ccc(OCC)c(OC)c5)oc4C)ccn3n2)cc1Cl returned Sm TGR block -5.6% and HCMV inh -28.4.
`COc1cc(NC(=O)c2cc(OC)c(OC)c(OC)c2)c2ncccc2c1` gave HCV inhibitor 10µM* and HCMV inh 4.3.
Screening COc1ccc(NC(=O)Nc2c[nH]c(=O)[nH]c2=O)cc1 returned Pf growth 96h 2.62µM*, HCV inhibitor -3.2%, Sm TGR block -15.5%, HCMV inh 18.9 and SARS PLP yeast 11.8%.
Screening O=C(CSc1nnc(-c2ccco2)o1)c1ccccc1 returned Pf growth 96h inconclusive, HCV inhibitor 10.2%, Pf growth 48h inconclusive, Sm TGR block 25.1µM*, HCMV inh 71.8 and SARS PLP yeast 0.0%.
CCCC(C(=O)NC(C)(C)C)N(Cc1ccccc1Cl)C(=O)c1snc(C(N)=O)c1N (stereo unspecified) was read as Pf growth 96h inconclusive, HCV inhibitor inconclusive, Pf growth 48h inconclusive, Sm TGR block -11.3%, HCMV inh -38.7 and SARS PLP yeast -0.8%.
For Cc1nc(C#N)c(N/N=C/c2c(F)cccc2Cl)o1 the results were Pf growth 96h 29.8%, HCV inhibitor 0.6%[8.37 µM], Pf growth 48h 68.2%, Sm TGR block -4.4%, HCMV inh 29.5 and SARS PLP yeast 11.2µM*.
Screening Cc1cc(S(=O)(=O)N2CCN(Cc3noc(CCC(=O)N4CCCCC4)n3)CC2)ccc1F returned Sm TGR block -15.5% and HCMV inh -109.8*.
Screening Nc1ccn([C@@H]2O[C@H](CO)[C@@H](O)C2O)c(=O)n1 (stereo partly specified) returned Pf growth 96h 2.5%, HCV inhibitor inconclusive, Pf growth 48h 4.5%, Sm TGR block 5.6%, HCMV inh -96.9* and SARS PLP yeast 3.3%.
`Cc1ccccc1C(=O)Nc1cccc(-c2cn3cccnc3n2)c1` gave Sm TGR block 3.0% and HCMV inh 24.8.
`Cc1cc(=O)n(CCc2ccccc2)c(O)c1C#N` gave Pf growth 96h 10.7%, HCV inhibitor -8.6%, Pf growth 48h -4.5%, Sm TGR block inconclusive, HCMV inh 4.8 and SARS PLP yeast -17.9%.
